Rows were chosen to be rich in hits. Some 18% of all compounds tested hit in one or more screens of this group.
VDR inhibitor = blocks the human vitamin D receptor. P11473. VDR-SRC2-3 peptide fluorescence polarization, 2 h. Potency, µM, for inactives: max response, negative = inhibition, actives largely listed as inhibitors. 400,000 compounds, 0.93% hits
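Two reagent solutions held at 4 deg C in the dark were dispensed, compounds pinned at 23 nl, and the mixture incubated 2 h at room temperature. Read-out: fluorescence polarization of VDR–SRC2-3 peptide binding.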
KAT2A inh = GCN5L2 (KAT2A) acetyltransferase inhibition; 390,000 compounds, 0.21% hits; Potency, µM (doses to about 58.9 µM), inactives show at the highest dose activity change, negative = inhibition, most hits filed as inhibitors; GCN5L2 HAT assay, ThioGlo1 CoA-SH fluorescence
Target sequence (Q92830 whole entry, looked up): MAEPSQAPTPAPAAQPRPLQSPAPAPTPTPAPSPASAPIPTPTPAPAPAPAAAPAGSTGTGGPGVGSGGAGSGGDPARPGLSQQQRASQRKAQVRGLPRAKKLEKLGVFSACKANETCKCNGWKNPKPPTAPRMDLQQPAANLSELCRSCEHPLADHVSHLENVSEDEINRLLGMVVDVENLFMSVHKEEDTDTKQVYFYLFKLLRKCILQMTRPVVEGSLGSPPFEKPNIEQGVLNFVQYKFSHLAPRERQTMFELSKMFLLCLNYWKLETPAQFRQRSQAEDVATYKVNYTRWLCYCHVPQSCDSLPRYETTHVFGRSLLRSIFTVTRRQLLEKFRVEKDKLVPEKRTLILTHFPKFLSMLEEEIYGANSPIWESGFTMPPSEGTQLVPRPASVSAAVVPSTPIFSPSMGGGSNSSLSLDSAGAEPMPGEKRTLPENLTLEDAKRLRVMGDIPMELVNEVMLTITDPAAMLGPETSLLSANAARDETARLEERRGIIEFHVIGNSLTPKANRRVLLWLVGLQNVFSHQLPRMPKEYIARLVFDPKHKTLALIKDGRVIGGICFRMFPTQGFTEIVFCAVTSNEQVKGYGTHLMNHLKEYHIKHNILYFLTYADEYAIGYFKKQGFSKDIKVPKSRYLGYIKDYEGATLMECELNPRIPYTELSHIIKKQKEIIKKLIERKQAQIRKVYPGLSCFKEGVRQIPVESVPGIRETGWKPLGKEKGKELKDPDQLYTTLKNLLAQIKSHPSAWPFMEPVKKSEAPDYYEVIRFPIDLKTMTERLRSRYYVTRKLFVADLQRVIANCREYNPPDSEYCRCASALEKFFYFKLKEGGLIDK
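GCN5L2 (20 nM) in 50mM HEPES pH 7.5, 0.1mM EDTA, 0.01% Tween-20 preincubated 15 min with compounds at room temperature. Reaction started with H3(1-25) 75uM, acetyl-CoA 70uM, ThioGlo1 50uM; CoA-thiol fluorescence (Ex340/Em540) read at 0 and 20 min.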
DT40 TDP1 CPT = growth inhibition of DT40 Tdp1-/-;hTDP1 cells with camptothecin (screen for TDP1 inhibitors); Potency, µM (titrated, usually from 46.2 µM), without a hit: at the highest dose activity change, negative = growth inhibition, hits mostly inhibitors; 420,000 compounds, 12% hits; chicken DT40 Tdp1-/-;hTDP1 cells + 20 nM CPT, ATP luminescence, 48 h; note: nearly all actives have a fitted effect of over 55% in size
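Cell growth measured by CellTiter-Glo luminescence after a minimum 48 h, 37 C compound exposure with 20 nM CPT in Tdp1-knockout DT40 cells stably expressing hTDP1, seeded 400/well; qHTS titration format.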
PLK1 PBD inh = blocks phosphopeptide binding to human PLK1 polo-box domain; Plk1 PBD binding of FITC phosphopeptide, fluorescence polarization; Potency, µM, for inactives: max response, negative = inhibition, most hits filed as inhibitors; 360,000 compounds, 2.8% hits; note: series mostly up to about 57 µM; nearly all actives have a fitted effect of over 65% in size
TDP1 cell noCPT = qHTS for Inhibitors of human tyrosyl-DNA phosphodiesterase 1 (TDP1): qHTS in cells in absence of CPT | DT40 Tdp1-/- hTDP1 cells, no CPT, ATP luminescence, 48 h | Potency, µM (highest dose often 46.2 µM), inactives show at the top dose activity change, negative = growth inhibition, hits mostly inhibitors | 420,000 compounds, 15% hits | AID 686978, 2013; note: nearly all actives have a fitted effect of over 55% in size
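Seeded 400 DT40-hTDP1 cells/well (vehicle DMSO, no 20 nM CPT); pinned compounds; ≥48 hr at 37 °C; CellTiter-Glo luminescence as viability measure.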
TDP1 block = blocks human tyrosyl-DNA phosphodiesterase 1. 350,000 compounds, 0.28% hits. AID 485290. Q9NUW8. Potency, µM (series often up to 130 µM), for inactives: top-dose activity change, negative = inhibition, usual class: inhibitors. recombinant TDP1, AlphaScreen DNA substrate cleavage; note: nearly all actives have a fitted effect of over 40% in size
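Signal: AlphaScreen proximity between streptavidin donor and anti-FITC acceptor beads on intact substrate. Reaction: Tdp1 1 nM, substrate 15 nM final, 5 min RT after 15 min compound preincubation.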
An asterisk follows results filed as active; ? = inconclusive; nt = not tested or not shown; [ ] = remark or other dose. Calls come from the whole dose curve; as a rule, active = well fitted curve in the direction sought with a large enough effect; inconclusive = small, poorly fitted or top-dose-only effect, or another doubt; inactive = no such curve, though single readings can be large; an effect the other way counts as inactive or inconclusive. % is set by controls: 0 for no effect and ±100 for the full control effect; potency is the fitted concentration of half-maximal effect.

SMILES | VDR inhibitor | KAT2A inh | DT40 TDP1 CPT | PLK1 PBD inh | TDP1 cell noCPT | TDP1 block
COc1ccc(CCNC(=O)C2CCN(c3nc4ccccc4nc3C(F)(F)F)CC2)cc1OC | 5.6% | 1.6% | 23.1µM* | nt | 18.4µM* | 5.3%
CCOC(=O)C1=C(N)Oc2cc(O)ccc2C1c1cccc([N+](=O)[O-])c1 (centres undefined) | 13.3% | -12.9% | ? | -6.2% | 16.4µM* | 0.0%
Cc1cc(C(=O)NC(=S)Nc2ccccc2N2CCOCC2)ccc1[N+](=O)[O-] | 1.6% | -7.7% | -2.2% | -4.9% | ? | 5.6%
Cc1ccc(S(=O)(=O)N2CCC(C(=O)NCCCn3ccnc3)CC2)cc1 | 2.5% | 1.0% | -28.4% | 1.8% | ? | 3.0%
O=C(c1cc2nc(-c3ccco3)cc(C(F)(F)F)n2n1)N1CCc2ccccc2C1 | 6.8% | -0.3% | ? | -13.6% | 23.1µM* | -1.5%
C[C@H](NC(=O)c1ncn2c1C(=O)N(C)CC2)C(=O)OC(C)(C)C | nt | nt | -11.5% | -10.6% | -17.0% | nt
COC(=O)c1ccn(CC(=O)NC2CCCCC2)n1 | 2.8% | -7.7% | 1.0% | -1.0% | -19.1% | 28.2µM*
Cc1cc(C)c2c(=O)cc(C(=O)Nc3ccc(S(=O)(=O)Nc4nc(C)cc(C)n4)cc3)oc2c1 | 18.8% | 8.9% | 11.7% | nt | ? | 7.4%
COc1ccc(Oc2nc3c(c(=O)n(C)c(=O)n3C)n2Cc2ccccc2)cc1 | -16.8% | 0.0% | ? | 26.7µM* | -28.6% | 0.5%
CCC(C)(C)n1nnnc1CN(Cc1cccs1)Cc1cc2cc(OC)ccc2[nH]c1=O | 3.5% | -7.3% | ? | -2.3% | ? | 5.3%
Cc1cccc(C)c1N1CCN(S(=O)(=O)c2ccc(F)cc2)CC1 | -16.9% | -4.4% | ? | -9.1% | 16.4µM* | 4.5%
Oc1ccc(N=Nc2cccc(C(F)(F)F)c2)cc1C=Nc1ccc(N2CCOCC2)cc1 | ? | 0.5% | 23.1µM* | -15.9% | 18.4µM* | 4.6%
Cn1c(=O)c(=O)n(C)c2cc(S(=O)(=O)N3CCCC3C(=O)NCc3cccnc3)ccc21 (centres undefined) | 4.3% | -4.3% | 5.6% | -14.7% | 9.8% | nt
COc1ccccc1CN(C)CC(=O)Nc1ccc(Cl)cc1F | -5.3% | -7.2% | ? | 3.0% | ? | -5.9%
COc1cc(OC)c2c(c1C(CCN1CCOCC1)c1ccc(N(C)C)cc1)OC(=O)CC2c1ccc(N(C)C)cc1 (centres undefined) | 1.7% | -13.2% | 16.4µM* | -12.5% | ? | 27.4%
CCOc1ccc(NC(=O)C(C)n2c(=O)cc(C)c3c(C)nn(-c4ccccc4)c32)cc1 (centres undefined) | 9.1% | -0.1% | ? | nt | ? | 3.2%
O=c1[nH]c(CSc2nnc(NCCCN3CCOCC3)s2)nc2cc(Cl)ccc12 | 7.6% | -1.5% | -29.1% | -4.4% | 0.2% | 6.1%
CC(=O)NC(CCS(C)(=O)=O)C(=O)Nc1ccc(Cl)c(Cl)c1 (centres undefined) | -13.9% | -5.5% | -0.5% | -1.6% | -13.0% | 5.2%
S=c1nc(-c2cccc(Cl)c2)[nH][nH]1 | -15.3% | -17.3% | -23.5% | -25.9% | -21.4% | 4.9%
O=C(O)c1cc2n(n1)C(C(F)(F)F)CC(C1CC1)N2 (centres undefined) | ? | 1.6% | ? | 23.8µM* | ? | 0.6%
c1ccc(COc2ccc(OCCCNC3CCCC3)cc2)cc1 | 9.0% | -4.0% | ? | -8.4% | 20.6µM* | 4.9%
COc1ccc(C(=O)Nc2cc3c(cc2N2CCCCC2)n(C)c(=O)n3C)cc1OC | -7.2% | -9.0% | ? | -9.3% | 20.6µM* | 5.5%
CN1CCN(c2nc(-c3ccc(Cl)cc3)nc3ccccc23)CC1 | -20.4% | -0.9% | ? | 4.5% | 16.4µM* | nt
Cc1ccc(C)c(NC(=S)c2ccccn2)c1 | -14.0% | 1.6% | 18.4µM* | 23.8µM* | 18.4µM* | 5.4%
Cc1cccc(N=Nc2c(C)c(C#N)c(O)[nH]c2=O)c1 | 11.0% | -3.3% | 32.9% | -12.7% | 9.3% | 6.0%
SMILES | VDR inhibitor | KAT2A inh | DT40 TDP1 CPT | PLK1 PBD inh | TDP1 cell noCPT | TDP1 block
COc1cc2ncnc(NCc3ccc(C)cc3)c2cc1OC | 2.8% | -2.3% | ? | -11.0% | 23.1µM* | 8.3%
O=C(CCC(=O)N1CCN(c2ccccc2F)CC1)N1CCN(c2ccccc2)CC1 | -3.5% | -2.4% | ? | 0.9% | -28.9% | nt
O=C(c1cc2ccc3cccnc3c2[nH]1)N1CCN(c2cccc(C(F)(F)F)c2)CC1 | 1.7% | 25.5% | ? | nt | -26.1% | 8.5%
COC(=O)[C@@]12C[C@@H](CC(=O)N3CCCC3)C(=O)N(Cc3ccco3)C1=CCC(C)(C)C2 | nt | nt | ? | -12.7% | 16.4µM* | nt
Oc1ccc2ccccc2c1SSc1c(O)ccc2ccccc12 | 10µM* | ? | nt | nt | nt | nt
O=C1NC(=O)[C@H]2[C@@H]1[C@@H]1C=C[C@H]2C1 | nt | nt | 8.6% | nt | 0.2% | nt
C=CCOc1nc2c(c(=O)n(C)c(=O)n2C)n1Cc1ccccc1 | 18.4% | 0.1% | 25.9µM* | -17.0% | 18.4µM* | 1.4%
COc1ccc(NC(=S)N/N=C/c2cccn2Cc2ccc(F)cc2Cl)cc1 | -14.8% | -10.7% | 23.1µM* | -5.4% | 10.3µM* | 5.0%
COc1ccc(S(=O)(=O)N2CCC(C(=O)NCCC(=O)NCc3cccnc3)CC2)cc1 | nt | nt | -1.7% | -12.5% | ? | nt
COc1ccc(C2=NN(C(=O)CN3CCCCC3)C(c3ccc(OC)cc3)C2)cc1 (centres undefined) | 0.9% | 2.8% | 16.4µM* | -15.7% | ? | 6.8%
Cc1cc(C)c2[nH]c(=O)c(C(c3nnnn3CC3CCCO3)N3CCCC(C)C3)cc2c1 (centres undefined) | -2.2% | -8.6% | 18.4µM* | -3.6% | ? | -4.1%
Cc1cc(=O)[nH]c(N/N=C/c2c(C)nn(-c3ccccc3)c2C)n1 | -7.0% | 0.7% | ? | 2.2% | ? | 5.0%
O=C(CN1CCN(CC(=O)c2ccc(F)cc2)CC1)Nc1ccccc1Cl | -12.1% | -5.7% | -0.2% | -21.4% | ? | 8.6%
COC(=O)c1ccc(NC(=S)N2CCN(C(=O)c3ccco3)CC2)cc1 | -4.2% | -15.1% | -6.8% | 18.9µM* | -14.7% | 4.1%
Oc1c(C(Nc2nccs2)c2ccc(C(F)(F)F)cc2)ccc2cccnc12 (centres undefined) | -18.9% | -20.2% | ? | -13.9% | ? | 2.7%
CC(C)(C)OC(=O)NCCCC[C@H](NC(=O)c1[nH]cnc1C(=O)N[C@@H](Cc1ccccc1)C(=O)OC(C)(C)C)C(=O)OC(C)(C)C | -7.7% | -2.3% | 20.6µM* | -2.4% | 9.2µM* | 9.5%
CCCCN(C=O)c1c(CC)nc2c(OCCOc3ccccc3)cccn12 | nt | nt | ? | -4.0% | 20.6µM* | nt
CCOC(=O)/C=C(\C)Sc1cc(=O)oc2ccccc12 | 8.6% | -2.1% | 23.1µM* | -26.1% | 20.6µM* | 4.7%

Source: PubChem
